# Assay results reported in PubChem BioAssay (Tox21).
# “And” between values parts separate entries of the source, which are not always exact repeats. Equal entries are not always repeated. A number with no mark means an inactive call. Records with an inconclusive call do not appear. Where a call stands in place of a potency, no number is given. The source made the active and inactive calls. Unless noted, the call rests on the fitted dose curve; in most records, active means well fitted curve in the direction sought with a large enough effect in the repeat runs; inconclusive means weak or mixed curves; inactive means no such curve, though single readings can be large; an effect the other way counts as inactive or inconclusive.
# Legend:
# [1] = molecular target: Progesterone receptor (Homo sapiens) (UniProt P06401); test: qHTS assay to identify small molecule agonists of the progesterone receptor (PR) signaling pathway (AID 1346784; calls by dose curve; further: nearly all actives have a fitted effect of over 30% in size)
# Progesterone receptor (Homo sapiens), sequence (P06401 whole entry, looked up): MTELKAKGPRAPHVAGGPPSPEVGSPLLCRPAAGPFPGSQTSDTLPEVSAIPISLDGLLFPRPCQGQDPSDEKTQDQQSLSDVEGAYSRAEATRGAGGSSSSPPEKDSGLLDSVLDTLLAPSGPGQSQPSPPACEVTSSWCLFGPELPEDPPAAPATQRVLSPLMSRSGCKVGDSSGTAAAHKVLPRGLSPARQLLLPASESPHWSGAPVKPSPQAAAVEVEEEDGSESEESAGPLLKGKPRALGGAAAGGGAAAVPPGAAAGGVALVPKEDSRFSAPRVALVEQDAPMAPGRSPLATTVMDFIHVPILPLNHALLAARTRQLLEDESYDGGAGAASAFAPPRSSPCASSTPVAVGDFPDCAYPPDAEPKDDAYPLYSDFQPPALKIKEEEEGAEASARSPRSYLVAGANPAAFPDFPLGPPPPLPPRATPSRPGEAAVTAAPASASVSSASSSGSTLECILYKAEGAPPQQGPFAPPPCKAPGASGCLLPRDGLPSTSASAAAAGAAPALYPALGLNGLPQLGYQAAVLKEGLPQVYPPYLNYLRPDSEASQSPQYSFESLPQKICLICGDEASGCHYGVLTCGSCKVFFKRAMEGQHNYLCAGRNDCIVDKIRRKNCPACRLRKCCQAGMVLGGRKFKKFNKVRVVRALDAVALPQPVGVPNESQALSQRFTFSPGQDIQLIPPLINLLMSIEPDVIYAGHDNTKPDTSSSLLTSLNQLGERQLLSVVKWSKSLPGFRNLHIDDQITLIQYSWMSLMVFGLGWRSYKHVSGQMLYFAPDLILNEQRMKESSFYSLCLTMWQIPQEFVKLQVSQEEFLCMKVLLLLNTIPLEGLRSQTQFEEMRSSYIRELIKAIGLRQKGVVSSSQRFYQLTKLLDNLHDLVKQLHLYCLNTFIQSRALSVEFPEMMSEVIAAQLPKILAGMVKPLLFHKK
# Summary of the method: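 Agonist qHTS: compounds pinned onto 3,000 PR-UAS-bla HEK 293T cells per well in charcoal-stripped serum medium, 16hr at 37C, then beta-lactamase activity measured by LiveBLAzer FRET fluorescence after 2 hours at room temperature.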
# [2] = molecular target: Progesterone receptor (Homo sapiens) (UniProt P06401); test: qHTS assay to identify small molecule antagonists of the progesterone receptor (PR) signaling pathway (AID 1346795; active means well fitted inhibition curve with a large enough effect in the signal ratio in the repeat runs, not every such curve was filed as active; the % refers to the signal ratio; further: potency means the concentration at half of the fitted maximal effect)
# Summary of the method: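 Antagonist mode with agonist R5020 at 1 nM final and 16 hr incubation at 37C. Reporter was beta-lactamase driven by UAS in HEK293T (PR-UAS-bla), 2% charcoal-stripped serum; signal from LiveBLAzer FRET substrate, 2 hr at room temperature.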
# [3] = qHTS assay to identify small molecule agonists of the progesterone receptor (PR) signaling pathway - cell viability counter screen (AID 1346799; calls by dose curve; further: nearly all actives have a fitted effect of over 45% in size)
# Summary of the method: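 Cytotoxicity measured by CellTiter-Glo luminescence (30 min, RT) in the same wells as the PR beta-lactamase agonist read. Those HEK293T cells had 16 h compound treatment at 37 C in 2% charcoal-stripped FBS medium.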
# [4] = qHTS assay to identify small molecule antagonists of the TGF-beta/Smad signaling pathway - cell viability counter screen (AID 1346824); further: nearly all actives have a fitted effect of over 50% in size
# Summary of the method: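 Cytotoxicity counter-screen run in the same wells as the beta-lactamase Smad reporter read: CellTiter-Glo luminescence after 30 min at room temperature. HEK 293T SBE-bla cells had 5 hr compound exposure at 37 C with TGF-beta1 (0.25 ng/mL stock).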
# [5] = qHTS assay to identify small molecule agonists of the TGF-beta/Smad signaling pathway - cell viability counter screen (AID 1346829); further: top concentration of the series differs between compounds; nearly all actives have a fitted effect of over 45% in size
# Summary of the method: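 Cytotoxicity counter screen: CellTiter-Glo luminescence (30 min, room temperature) measured in the SBE-bla HEK 293T reporter wells after 5 hr compound treatment at 37 C and the 2 hr substrate step.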
# [6] = qHTS assay to identify small molecule agonists of the TGF-beta/Smad signaling pathway (AID 1346859; active means well fitted activation curve with a large enough effect in the signal ratio in the repeat runs, not every such curve was filed as active; the % refers to the signal ratio; further: series mostly up to about 77 µM)
# Summary of the method: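 Fluorescence (ex 405 nm; em 460 and 530 nm) was read 2 h after LiveBLAzer FRET substrate at RT. The preceding compound treatment of overnight-plated SBE-bla HEK293T cells lasted 5 h at 37 C.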
# [7] = molecular target: Thyrotropin-releasing hormone receptor (Homo sapiens) (UniProt P34981); test: qHTS assay to identify small molecule antagonists of the thyrotropin-releasing hormone receptor (TRHR) signaling pathway (AID 1346877; active means well fitted inhibition curve with a large enough effect in the repeat runs, not every such curve was filed as active; further: potency means the concentration at half of the fitted maximal effect; on activity, negative = inhibition: series mostly up to about 51 µM)
# Thyrotropin-releasing hormone receptor (Homo sapiens), sequence (P34981 whole entry, looked up): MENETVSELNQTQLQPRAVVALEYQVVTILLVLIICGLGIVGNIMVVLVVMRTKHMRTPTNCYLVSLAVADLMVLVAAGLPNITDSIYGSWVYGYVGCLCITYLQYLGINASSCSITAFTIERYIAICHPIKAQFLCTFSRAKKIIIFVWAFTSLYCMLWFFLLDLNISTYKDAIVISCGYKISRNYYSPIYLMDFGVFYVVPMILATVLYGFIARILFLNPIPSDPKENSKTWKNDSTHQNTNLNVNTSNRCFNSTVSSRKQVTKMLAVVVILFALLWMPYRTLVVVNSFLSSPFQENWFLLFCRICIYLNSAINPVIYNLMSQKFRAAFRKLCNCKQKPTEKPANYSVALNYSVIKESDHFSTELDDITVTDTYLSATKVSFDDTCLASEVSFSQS
# Summary of the method: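 HEK293/TRHR cells, 18 h, 37 °C; Ca2+ dye 2 h; cpd 5 min RT; TRH 1 nM final; fluorescence read 3 min, 1 s intervals; 15 concs, triplicate.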
# [8] = molecular target: Thyrotropin-releasing hormone receptor (Homo sapiens) (UniProt P34981); test: qHTS assay to identify small molecule agonists of the thyrotropin-releasing hormone receptor (TRHR) signaling pathway (AID 1346891; calls by dose curve; further: series mostly up to about 58 µM)
# Summary of the method: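 Agonist-mode intracellular calcium readout: kinetic fluorescence over 3 min at 1 s intervals after compound addition to TRHR-HEK293 cells (18 h seeded, 2 h dye-loaded at 37 C). Fifteen concentrations, triplicates.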
# [9] = Human pregnane X receptor (PXR) small molecule agonists, qHTS cell viability counter screen (AID 1346977); further: nearly all actives have a fitted effect of over 50% in size; further: potency means the concentration at half of the fitted maximal effect
# Summary of the method: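 Same-well viability read: CellTiter-Fluor added after 23 hr compound exposure, fluorescence measured 1 hr later. Cells were PXR-Luc HepG2 seeded at 2,000/well in 5% charcoal-stripped FBS medium, rested 5 hr before dosing at 37 C.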
# [10] = Caspase-3/7 induction in HepG2 cells by small molecules, qHTS assay (AID 1346978); further: nearly all actives have a fitted effect of over 15% in size
# Summary of the method: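 Caspase-3/7 induction was measured by Caspase-Glo 3/7 luminescence (30 min, room temperature) after a 17 hr compound exposure of wild-type HepG2 cells seeded at 2,000 per well and pre-incubated 5 hr.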
# [11] = Caspase-3/7 induction in CHO-K1 cells by small molecules, qHTS cell viability counter screen (AID 1346979); further: nearly all actives have a fitted effect of over 35% in size; further: potency means the concentration at half of the fitted maximal effect
# Summary of the method: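 Cytotoxicity counter screen: CellTiter-Fluor added to compound-treated wild-type CHO-K1 cells at 16 h (37C, 5% CO2), fluorescence measured 1 h later; same wells as caspase-3/7 measurement.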
# [12] = Caspase-3/7 induction in CHO-K1 cells by small molecules, qHTS assay (AID 1346980); further: nearly all actives have a fitted effect of over 15% in size
# Summary of the method: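 Luminescent Caspase-Glo 3/7 read (30min, room temperature) quantified apoptosis induction. Cells were wild-type CHO-K1, treated with compound for 17hr at 37 C and 5% CO2.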
# [13] = Caspase-3/7 induction in HepG2 cells by small molecules, qHTS cell viability counter screen (AID 1346981); further: series mostly up to about 92 µM; nearly all actives have a fitted effect of over 30% in size
# Summary of the method: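 Fluorescence read-out of live-cell protease activity (CellTiter-Fluor) after 1 hr with reagent. This was measured in the same wells as the caspase-3/7 luminescence, on HepG2 cells exposed to DMSO-dissolved compounds for 16 hr at 37 C.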
# [14] = molecular target: Nuclear receptor subfamily 1 group I member 2 (Homo sapiens) (UniProt O75469); test: Human pregnane X receptor (PXR) small molecule agonists, qHTS assay (AID 1346982); further: nearly all actives have a fitted effect of over 35% in size; further: potency means the concentration at half of the fitted maximal effect
# Nuclear receptor subfamily 1 group I member 2 (Homo sapiens), sequence (O75469 whole entry, looked up): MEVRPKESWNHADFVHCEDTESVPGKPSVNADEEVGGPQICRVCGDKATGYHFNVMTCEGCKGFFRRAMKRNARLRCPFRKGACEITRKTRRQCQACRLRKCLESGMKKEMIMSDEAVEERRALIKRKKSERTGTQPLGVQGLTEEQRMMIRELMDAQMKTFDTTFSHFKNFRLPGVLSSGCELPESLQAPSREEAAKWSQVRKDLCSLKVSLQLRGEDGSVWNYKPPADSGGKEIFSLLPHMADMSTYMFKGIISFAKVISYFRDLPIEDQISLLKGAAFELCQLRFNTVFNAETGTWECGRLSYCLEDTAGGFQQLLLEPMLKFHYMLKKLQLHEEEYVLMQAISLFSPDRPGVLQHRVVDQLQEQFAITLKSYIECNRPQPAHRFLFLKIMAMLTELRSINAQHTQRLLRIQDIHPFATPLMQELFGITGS
# Summary of the method: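 HepG2 PXR-Luc reporter line, 5% charcoal-stripped FBS; 5 hr pre-incubation, compound (DMSO) 24 hr at 37 C/5% CO2; ONE-Glo 30 min RT; luminescence read-out.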
# [15] = molecular target: Nuclear receptor subfamily 1 group I member 2 (Rattus norvegicus) (UniProt Q9R1A7); test: Rat pregnane X receptor (rPXR) activation by small molecules, qHTS assay (AID 1346983); details: rPXR luciferase reporter cells, One-Glo luminescence, 24 h; max activation: hits give high values; further: nearly all actives have a fitted effect of over 20% in size
# Nuclear receptor subfamily 1 group I member 2 (Rattus norvegicus), sequence (Q9R1A7 whole entry, looked up): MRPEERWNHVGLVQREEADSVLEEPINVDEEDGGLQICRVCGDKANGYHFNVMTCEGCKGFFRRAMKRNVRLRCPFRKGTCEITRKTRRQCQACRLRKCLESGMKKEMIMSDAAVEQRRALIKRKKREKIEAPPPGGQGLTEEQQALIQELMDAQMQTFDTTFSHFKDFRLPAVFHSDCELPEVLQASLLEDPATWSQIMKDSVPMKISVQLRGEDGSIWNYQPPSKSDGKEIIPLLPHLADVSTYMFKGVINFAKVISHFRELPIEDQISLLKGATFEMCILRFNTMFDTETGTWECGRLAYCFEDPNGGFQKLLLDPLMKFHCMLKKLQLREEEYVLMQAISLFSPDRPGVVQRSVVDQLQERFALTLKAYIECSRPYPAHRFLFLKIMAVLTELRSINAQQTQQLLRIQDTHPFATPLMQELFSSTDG
# Summary of the method: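 Luminescent readout (One-Glo luciferase, 30 min room temperature) followed 24 hr compound treatment at 37 C of rPXR cells plated 2,000 per well and preincubated 5hr; qHTS format with compounds delivered in DMSO.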
# [16] = molecular target: Nuclear receptor subfamily 1 group I member 2 (Homo sapiens) (UniProt O75469); test: CYP3A4 induction through human pregnane X receptor (PXR) by small molecules, qHTS assay (AID 1346984); further: nearly all actives have a fitted effect of over 40% in size
# Summary of the method: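 HepG2-derived DPX-2 line carrying PXR plus a CYP3A4-promoter luciferase reporter; cells plated 5 hr, compound-exposed 24 hr at 37C. CYP3A4 activity probed with 3uM (final) Luciferin-IPA for 3hr, then luciferase read after One-Glo.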
# [17] = molecular target: Cytochrome P450 2C19 (Homo sapiens) (UniProt P33261); test: Cytochrome P450 Family 2 Subfamily C Member 19 (CYP2C19) small molecule antagonists: luciferase reporter qHTS assay (AID 1671197); further: nearly all actives have a fitted effect of over 65% in size; further: potency means the concentration at half of the fitted maximal effect; on activity change, negative = inhibition: series mostly up to about 120 µM
# Cytochrome P450 2C19 (Homo sapiens), sequence (P33261 whole entry, looked up): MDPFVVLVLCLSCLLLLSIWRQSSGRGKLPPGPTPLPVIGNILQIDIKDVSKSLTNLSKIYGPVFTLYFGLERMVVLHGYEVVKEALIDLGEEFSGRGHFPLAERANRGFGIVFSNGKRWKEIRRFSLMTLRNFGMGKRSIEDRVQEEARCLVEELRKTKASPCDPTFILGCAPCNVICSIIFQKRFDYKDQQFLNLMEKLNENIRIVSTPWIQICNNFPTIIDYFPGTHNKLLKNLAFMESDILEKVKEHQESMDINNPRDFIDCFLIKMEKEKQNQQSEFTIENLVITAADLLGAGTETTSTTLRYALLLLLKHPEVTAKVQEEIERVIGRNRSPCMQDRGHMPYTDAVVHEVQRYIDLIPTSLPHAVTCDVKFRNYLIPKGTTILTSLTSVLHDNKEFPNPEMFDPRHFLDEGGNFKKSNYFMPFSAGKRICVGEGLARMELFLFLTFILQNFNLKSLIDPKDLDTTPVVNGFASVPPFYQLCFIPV
# Summary of the method: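 Luminescent readout of CYP2C19 activity: luciferin product detected 20 min after adding detection reagent. Before that, compound and enzyme-substrate mix preincubated 10 min at room temperature; NADPH-regenerating system started a 1 h, 37C reaction. Ketoconazole as positive control.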
# [18] = molecular target: Cytochrome P450 2C9 (Homo sapiens) (UniProt P11712); test: Cytochrome P450 Family 2 Subfamily C Member 9 (CYP2C9) small molecule antagonists: luciferase reporter qHTS assay (AID 1671198); further: nearly all actives have a fitted effect of over 50% in size; further: potency means the concentration at half of the fitted maximal effect; on activity change, negative = inhibition: series mostly up to about 120 µM
# Cytochrome P450 2C9 (Homo sapiens), sequence (P11712 whole entry, looked up): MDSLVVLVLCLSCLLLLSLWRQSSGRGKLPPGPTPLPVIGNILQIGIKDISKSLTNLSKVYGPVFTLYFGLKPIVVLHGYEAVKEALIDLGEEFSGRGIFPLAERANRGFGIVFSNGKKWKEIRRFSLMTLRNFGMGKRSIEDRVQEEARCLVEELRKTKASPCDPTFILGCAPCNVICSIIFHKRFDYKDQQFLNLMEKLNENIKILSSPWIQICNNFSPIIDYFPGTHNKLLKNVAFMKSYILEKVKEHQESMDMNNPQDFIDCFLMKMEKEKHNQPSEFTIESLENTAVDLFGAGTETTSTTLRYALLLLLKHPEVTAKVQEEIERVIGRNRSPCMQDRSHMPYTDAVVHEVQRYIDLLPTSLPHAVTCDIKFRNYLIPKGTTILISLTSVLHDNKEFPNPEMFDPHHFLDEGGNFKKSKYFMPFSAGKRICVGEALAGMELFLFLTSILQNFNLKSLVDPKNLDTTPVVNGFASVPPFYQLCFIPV
# Summary of the method: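 Enzyme-substrate mix preincubated with compound 10 min at room temperature; reaction started with NADPH regeneration solution, 1 h 37C. Luminescent luciferin product read after 20 min detection reagent.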
# [19] = molecular target: Cytochrome P450 2D6 (Homo sapiens) (UniProt P10635); test: Cytochrome P450 Family 2 Subfamily D Member 6 (CYP2D6) small molecule antagonists: luciferase reporter qHTS assay (AID 1671196); further: nearly all actives have a fitted effect of over 50% in size; further: potency means the concentration at half of the fitted maximal effect; on activity change, negative = inhibition: series mostly up to about 120 µM
# Cytochrome P450 2D6 (Homo sapiens), sequence (P10635 whole entry, looked up): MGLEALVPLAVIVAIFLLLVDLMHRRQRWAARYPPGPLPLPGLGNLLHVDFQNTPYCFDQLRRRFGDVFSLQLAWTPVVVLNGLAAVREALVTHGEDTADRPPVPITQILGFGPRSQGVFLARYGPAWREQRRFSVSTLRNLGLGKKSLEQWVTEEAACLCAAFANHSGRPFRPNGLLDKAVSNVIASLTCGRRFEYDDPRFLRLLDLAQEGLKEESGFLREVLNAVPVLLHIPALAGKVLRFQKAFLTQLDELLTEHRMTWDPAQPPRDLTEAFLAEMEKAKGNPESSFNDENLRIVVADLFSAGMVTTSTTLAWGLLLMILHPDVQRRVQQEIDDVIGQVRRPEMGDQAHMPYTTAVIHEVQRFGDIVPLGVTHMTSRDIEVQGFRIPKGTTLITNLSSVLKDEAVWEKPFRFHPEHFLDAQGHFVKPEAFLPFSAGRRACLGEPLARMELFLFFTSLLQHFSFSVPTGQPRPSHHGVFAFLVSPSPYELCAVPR
# Summary of the method: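 Luminogenic proluciferin substrate, CYP2D6 enzyme; 10 min RT preincubation with compound, NADPH regeneration system added, 1 h RT. Stop/detection reagent, 20 min RT, luminescence read (RLU). Signal proportional to CYP activity.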
# [20] = qHTS assay to identify small molecule antagonists of the progesterone receptor (PR) signaling pathway - cell viability counter screen (AID 1346798)
# Summary of the method: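 Cytotoxicity read as CellTiter-Glo luminescence (30 min, room temperature) in the same wells as the beta-lactamase readout. HEK293T PR-UAS-bla cells in charcoal-stripped 2% FBS received compound and R5020, then 16 h at 37C, 5% CO2.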
structure (smiles),measurement,setting,value
Nc1ncnc2c1ncn2[C@@H]1O[C@H](COP(=O)(O)O)[C@@H](O)[C@H]1O,outcome,[1],inactive
same,Potency,[2],inactive
same,Potency,[3],inactive
same,Potency,[4],inactive
same,Potency,[5],inactive
same,Potency,[6],inactive
same,Potency,[7],inactive
same,Potency,[8],inactive
same,Potency,[9],inactive
same,Potency,[10],inactive
same,Potency,[11],inactive
same,Potency,[12],inactive
same,Potency,[13],inactive
same,Potency,[14],inactive
same,max activation,[15],-2.61%
same,Potency,[16],inactive
same,Potency,[17],inactive
same,Potency,[18],inactive
CC(C)c1ccccc1N,outcome,[1],inactive
same,Potency,[2],inactive
same,Potency,[3],inactive
same,Potency,[4],inactive
same,Potency,[5],inactive
same,Potency,[6],inactive
same,Potency,[7],inactive
same,Potency,[8],inactive
same,Potency,[9],inactive
same,Potency,[10],inactive
same,Potency,[11],inactive
same,Potency,[12],inactive
same,Potency,[13],inactive
same,Potency,[14],61.1 µM (active)
same,Potency,[19],inactive
same,Potency,[17],39.9 µM (active)
CCCCCCCCCCCCCCNCCO,outcome,[1],inactive
same,Potency,[2],inactive
same,Potency,[4],inactive
same,Potency,[5],inactive
same,Potency,[6],inactive
same,Potency,[9],inactive
same,Potency,[10],inactive
same,Potency,[12],inactive
same,Potency,[13],inactive
same,Potency,[14],inactive
same,max activation,[15],11.2%
same,Potency,[16],inactive
same,Potency,[19],3.09 µM (active)
same,Potency,[17],inactive
same,Potency,[18],inactive
O=C=NCc1cccc(CN=C=O)c1,activation,[1],-0.779% [at 19 µM]
same,"activity change, negative = inhibition",[2],0.417% [at 18.9 µM]
same,"activity change, negative = cytotoxicity",[3],-1.39% [at 19 µM]
same,"viability change, negative = cytotoxic",[4],-4.21% [at 15.8 µM]
same,"activity change, negative = cytotoxicity",[5],-12.3% [at 15.8 µM]
same,activation,[6],3.26% [at 15.8 µM]
same,"activity, negative = inhibition",[7],1.76% [at 10.5 µM]
same,activation,[8],-0.119% [at 11.8 µM]
same,"activity change, negative = cytotoxicity",[9],4.21% [at 19 µM]
same,caspase activation,[10],-0.106% [at 19 µM]
same,"activity change, negative = cytotoxicity",[11],0.691% [at 19 µM]
same,caspase-3/7 activation,[12],-0.138% [at 19 µM]
same,"activity change, negative = cytotoxicity",[13],9.74% [at 19 µM]
same,"activity change, negative = inhibition",[19],-24.5% [at 23.6 µM]
same,Potency,[18],6.74 µM (active)
CC(C(O)c1ccccc1)N(C)CCOC(c1ccccc1)c1ccccc1 (stereo not given),outcome,[1],inactive
same,Potency,[2],23.7 µM (active)
same,Potency,[5],inactive
same,Potency,[7],inactive
same,Potency,[8],inactive
same,Potency,[9],29.8 µM (active)
same,Potency,[12],inactive
same,Potency,[14],7.5 µM (active)
same,Potency,[19],0.174 µM (active)
same,Potency,[17],7.76 µM (active)
same,Potency,[18],17.4 µM (active)
CC(C)(c1cc(Br)c(O)c(Br)c1)c1cc(Br)c(O)c(Br)c1,outcome,[1],inactive
same,Potency,[2],13.6 µM (active) and 17.2 µM (active)
same,Potency,[4],inactive
same,Potency,[5],inactive
same,Potency,[6],inactive
same,Potency,[7],33.8 µM (active)
same,Potency,[8],inactive
same,Potency,[9],inactive
same,Potency,[10],inactive
same,Potency,[11],60.9 µM (active)
same,Potency,[13],inactive
same,Potency,[14],54.3 µM (active) and 60.9 µM (active) and 57.9 µM (active)
same,Potency,[17],22.4 µM (active) and 35.5 µM (active)
same,Potency,[18],31.6 µM (active) and 35.5 µM (active) and 30 µM (active)
CCNc1nc(NC(C)CC)nc(OC)n1 (stereo not given),outcome,[1],inactive
same,Potency,[20],inactive
same,Potency,[3],inactive
same,Potency,[4],inactive
same,Potency,[5],inactive
same,Potency,[6],inactive
same,Potency,[7],inactive
same,Potency,[8],inactive
same,Potency,[9],inactive
same,Potency,[10],inactive
same,Potency,[11],inactive
same,Potency,[12],inactive
same,Potency,[13],inactive
same,Potency,[14],24.3 µM (active)
same,Potency,[19],inactive
same,Potency,[18],inactive
